From PubChem BioAssay (NCI)
About 83,000 compounds went through this panel and 20% of them were active in at least one assay; those are over-represented in the sample as a whole.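 The endpoint reported here, percent growth, reads 100 for growth as untreated, 0 for no net growth and -100 for all cells dead.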 Activity calls are given as the source filed them. The calls were made as follows: active = growth percent below 10; inactive = the rest.

System: HL-60(TB) leukemia
Assay: NCI-60 one-dose screen, 48 h (100 = growth as untreated, 0 = no growth, -100 = all killed)
Conditions: 10 µM unless noted

SMILES	growth
O=[N+]([O-])c1cc(CCl)ccc1OCCBr	119% (inactive)
CCN(CC)c1ccc(/C=C/C2=[N+](C)c3ccccc3C2(C)C)c(C)c1	-34.7% (active)
O=C(Nc1cccc2ccccc12)c1cc2c(cc1Br)OCO2	75.9% (inactive)
CS(=O)(=O)c1nccc(-c2c(-c3cccc(OCCN4CCOCC4)c3)nc3sccn23)n1	66.4% (inactive)
CC(O)COc1ccc(-c2ccccc2)cc1 (stereo not given)	102% (inactive)
CCCCCCCCCCSC(=N)N (tested in a mixture with another compound)	62.8% (inactive)
CCN(CC)C(=O)C1(C)CCCC2(C)c3cc(OC(C)=O)ccc3CCC12 (stereo not given)	71.2% (inactive)
Fc1ccc(Cn2cc(CSc3nc4ccccc4o3)nn2)cc1	104% (inactive)
Nc1[nH]c(=S)nc2oc(-c3ccccc3)c(-c3ccccc3)c12	90.5% (inactive)
C=C1C(=O)O[C@H]2[C@H]1CC/C(COC(=O)NCc1cccc(OC)c1)=C\CC[C@@]1(C)O[C@@H]21	-38.6% (active)
Cc1csc(Nc2nc(-c3ccccn3)nc(C(Cl)(Cl)Cl)n2)n1	77.4% (inactive)
COc1ccc(Cn2cc(C(=O)N=Nc3c(O)[nH]c4ccc(Br)cc34)nn2)cc1	85.2% (inactive)
COc1ccccc1CNc1nc(N)nc2[nH]c3ccc(O)cc3c12	34.3% (inactive)
O=C1/C(=C/c2cccc(Br)c2)COc2ccc(O)cc21	-16.7% (active)
CNCCCNc1nc2ccccc2c2c(=O)c3cc(OC)ccc3sc12	56.2% (inactive)
O=Nc1c(-c2cccc([N+](=O)[O-])c2)nc2ncccn12	0.307% (active)
COc1ccc(-c2nc(-c3nc4ccc(C)cc4[nH]3)cc3c2[nH]c2ccccc23)cc1	31.4% (inactive)
CCc1cccc(CC)c1N1C(=O)C=CC1=O	-7.6% (active)
COc1cc(/C=C/C(=O)N2c3ccccc3CC2C)c(OC)c2c1OCO2 (stereo not given)	91.7% (inactive)
O=P(O)(O)OCC1OC(n2cnc3c(NCc4ccccc4)ncnc32)C(O)C1O (stereo not given)	26.8% (inactive)
Brc1ccc(Nc2csc(-c3ccccn3)n2)cc1	99.6% (inactive)
N#CC1C(=O)SC2c3ccccc3C(=O)c3ccccc3C12 (stereo not given)	98.4% (inactive)
CC/C(=N\Nc1nc2ccccc2n1C)c1ccccn1	-29.4% (active)
CCCCCCC(C(=O)OCC)(C(=O)OCC)C1CCCCCC1	106% (inactive)
Cc1nc2cc(Nc3nc(Nc4ccc(F)cc4)nc(N4CCCC4)n3)ccc2n1Cc1ccccc1	-41.5% (active)
CCCCCCCCCCCCCCNCc1ccccc1	51.9% (inactive)
CCN(CC)CCCNC(=O)c1ccc(N)cc1O	82.4% (inactive)
Nc1no[n+]([O-])c1-c1nnc2c(n1)-c1ccccc1C2=O	13.1% (inactive)
Cc1ccc(-c2nc3nc(-c4ccccc4)nc(N4CCCN(S(C)(=O)=O)CC4)c3o2)cc1	99.6% (inactive)
COc1ccc(NC2=C(Br)C(=O)C(C)=C(C)C2=O)cc1	11.7% (inactive)
